Compound activity: PubChem, National Center for Advancing Translational Sciences (NCATS)
Only some compounds are listed: those with a hit (about 19% of all), similar ones and a draw of the others.
DT40 TDP1 no CPT – qHTS for Inhibitors of human tyrosyl-DNA phosphodiesterase 1 (TDP1): qHTS in cells in absence of CPT | DT40 Tdp1-/- hTDP1 cells, no CPT, ATP luminescence, 48 h | Potency, µM (highest dose often 46.2 µM), for inactives: at the highest dose activity change, negative = growth inhibition, usual class: inhibitors | 420,000 compounds, 15% hits; further: potency means the concentration at half of the fitted maximal effect; nearly all actives have a fitted effect of over 55% in size
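Chicken DT40 Tdp1-/- cells stably complemented with human TDP1 were seeded at 400 cells/well with DMSO in place of 20 nM camptothecin. After compound pinning, cells grew at least 48 hr at 37 °C; viability read by CellTiter-Glo luminescence.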
HT1080 IDH1KD tx – qHTS for induction of synthetic lethality in tumor cells producing 2HG: qHTS for the HT-1080-IDH1KD cell line; HT-1080 IDH1 knockdown viability, ATP luminescence, 48 h; Potency, µM (top dose mostly 46.1 µM), for the others: at the highest dose activity, negative = toxicity, most hits filed as cytotoxic; 360,000 compounds, 2% hits; AID 686971, 2013;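 further: potency means the concentration at half of the fitted maximal effect; 0% = DMSO wells and -100% = cell-free medium wells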
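Cytotoxicity counter-line: IDH1KD HT-1080, 48 h, CellTiter-Glo. Curves classed by r2, magnitude and activity.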
HT1080NT lethal – qHTS for induction of synthetic lethality in tumor cells producing 2HG: qHTS for the HT-1080-NT fibrosarcoma cell line; AID 686970, 2013; 360,000 compounds, 1.6% hits; HT-1080-NT fibrosarcoma viability, CellTiter-Glo ATP luminescence, 48 h; Potency, µM (titrated, usually from 46.1 µM), without a hit: at the top dose activity, negative = less viability, hits mostly cytotoxic;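 further: NT is the 2HG producing partner of a matched IDH1 knockdown line; potency means the concentration at half of the fitted maximal effect; 0% = DMSO-treated cells and -100% = media-only wells without cells; nearly all actives have a fitted effect of over 55% in size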
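Viability by CellTiter-Glo luminescence after 48 h compound exposure at 37C of HT-1080-NT cells (750/well, RPMI, 5% FBS). % activity scaled between DMSO wells and medium-only wells, then curve-fitted and categorized by curve class.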
IL-1B inflam inh – qHTS for Inhibitors of Inflammasome Signaling: IL-1-beta AlphaLISA Primary Screen. 360,000 compounds, 4.7% hits. activity change, % at 57.5 µM. THP-1 LPS/ATP IL-1B secretion, AlphaLISA, 16 h; hits give low values; in the data active means activity change below about -50%; inconclusive means mostly about -30% to -49%
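THP-1 cells pretreated 1 hr with compounds (up to 57.5 uM final), then stimulated with LPS (250 ng/mL final) plus ATP (1.25 mM final); secreted IL-1B measured by AlphaLISA after 16 hr, decreased signal indicating inhibition.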
TDP1 cell CPT – qHTS for Inhibitors of human tyrosyl-DNA phosphodiesterase 1 (TDP1): qHTS in cells in presence of CPT; Potency, µM (highest dose often 46.2 µM), without a hit: at the highest dose activity change, negative = growth inhibition, hits mostly inhibitors; chicken DT40 Tdp1-/-;hTDP1 cells + 20 nM CPT, ATP luminescence, 48 h; AID 686979, 2013; 420,000 compounds, 12% hits; further: potency means the concentration at half of the fitted maximal effect; nearly all actives have a fitted effect of over 55% in size
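Chicken DT40 Tdp1-/- cells stably complemented with human TDP1 were seeded at 400 cells/well in medium containing 20 nM camptothecin, exposed to pin-transferred compounds, and grown at 37 °C for at least 48 hr. Viability was read as ATP luminescence.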
Starred values were filed as active, the others as inactive; i = inactive; ? = inconclusive; / = no result given; [ ] = dose if it differs, or a comment. Unless noted, the call rests on the fitted dose curve; in most records, active means well fitted curve in the direction sought with a large enough effect; inconclusive means small, poorly fitted or top-dose-only effect, or another doubt; inactive means no such curve, though single readings can be large; an effect the other way counts as inactive or inconclusive. Unless noted, on the % scale 0 is the no-effect control and ±100 the full control effect.

SMILES	DT40 TDP1 no CPT	HT1080 IDH1KD tx	HT1080NT lethal	IL-1B inflam inh	TDP1 cell CPT
Cc1cc(C)c2oc(C(=O)Nc3sc4c(c3C(=O)NCc3ccco3)CCCC4)cc(=O)c2c1	-6%	/	/	/	6%
COC(=O)CNC(=O)C12CC3CC(C1)CC(c1ccc(C)cc1)(C3)C2	5%	6%	7%	14	-4%
COc1ccc(Cn2c(C(=O)O)c(CNCc3cccs3)c3ccc(C)cc32)cc1	18µM*	/	/	/	?
Cc1ccc2c(c1)N(C(=O)N1CCC(C(=O)NC3CCCCCC3)CC1)CCO2	?	/	/	/	-10%
COc1ccc(C(=O)Nc2ccccc2N2CCOCC2)cc1S(=O)(=O)N1CCOCC1	?	9%	16%	0	?
O=C(NC1CCN(Cc2ccccc2)CC1)c1[nH]c(C(F)(F)F)nc1-c1ccccc1	-1%	9%	2%	-5	-12%
CN1CCN(c2ncnc3ccc(-c4ccccc4Cl)cc23)CC1	21µM*	/	/	/	16µM*
O=C(COc1ccccc1Cl)NCCNC(=O)c1ccco1	-1%	11%	3%	5	3%
CC1(C)CC(=O)C2=C(C1)NC(Nc1nc3ccccc3o1)=NC2c1ccccc1Cl (centres undefined)	7.1µM*	/	/	/	5.6µM*
Cc1c(C#N)c(NC(=O)CCl)n(Cc2ccccc2)c1C	2.6µM*	1.6µM*	?	-57*	2.6µM*
Cc1onc(-c2ccccc2)c1C(=O)NNC(=O)c1ccccc1Br	2%	10%	10%	-14	-6%
CCOc1cc(C(=O)Nc2ccccc2F)cc(Br)c1OCC	?	4%	7%	0	21µM*
N#CC1(c2ccccc2)CCCN1C(=O)c1ccc(Br)o1 (centres undefined)	-23%	-19%	2%	-14	-11%
COc1ccc(C2=C(C)C(N3CCN(c4ccc(OC)cc4)CC3)=NS2(=O)=O)cc1	-6%	/	/	/	-4%
CCOC(=O)c1cc(C(=O)OCC)c2cccc(C)n2c1=O	13µM*	2%	12%	-4	7.3µM*
CCCc1c(-c2cccc(F)c2)ncn1CCc1ccccc1OC	15µM*	?	?	-78*	?
Cc1ccc(N2C(=O)C(CN3CCOCC3)C2c2ccccc2)cc1 (centres undefined)	15µM*	-3%	2%	28	?
CC(=O)c1cccc(Nc2nc(N3CCOCC3)nc(N3CCOCC3)n2)c1	?	8%	-8%	-20	?
O=C1/C(=C/c2ccncc2)SC(=S)N1C1CCCCC1	?	16%	16%	8	-12%
CC(=O)Nc1cccc(NC(=O)Nc2ccc(F)cc2F)c1	?	22%	18%	9	14%
COc1ccc2[nH]cc(CCNc3nc(-c4ccccc4CN(C)C)nc4ccccc34)c2c1	21µM*	/	/	/	21µM*
COc1ccc(CNC(=O)N2CCc3nc(Nc4cc(OC)c(OC)c(OC)c4)ncc3C2)cc1	?	-25%	-16%	6	?
O=C(Cn1sc2ccccc2c1=O)Nc1ccc(Br)cc1	2.3µM*	?	?	-98*	2.3µM*
COC(=O)c1sc(=S)n(-c2cc(F)ccc2F)c1N	?	-17%	-18%	-7	15µM*
COc1ccc(C=C2OC(=O)C(C(C)=O)=C2O)cc1	16µM*	-9%	-4%	-10	?
SMILES	DT40 TDP1 no CPT	HT1080 IDH1KD tx	HT1080NT lethal	IL-1B inflam inh	TDP1 cell CPT
O=C(O)COc1c(-c2ccco2)oc2ccccc2c1=O	-10%	1%	-1%	18	5%
CC1CCN(S(=O)(=O)c2cnc(Cl)c(Br)c2)CC1	-24%	14%	2%	-65*	-16%
S=c1[nH]nc(C2CCCCC2)n1/N=C/c1cccc(Cl)c1Cl	23µM*	-1%	28%	-61*	?
CC(=O)CCc1ccc(OCC(O)CNCCOc2ccc(C)cc2)cc1 (centres undefined)	0%	-14%	-1%	?	0%
COCC(C)n1c(C)cc(C(=O)COC(=O)CCc2nc3ccccc3c(=O)[nH]2)c1C (centres undefined)	-22%	-6%	-12%	-18	6%
Cc1nc(CN(C)C(=O)c2cc(COc3ccc4ncccc4c3)on2)cs1	5.8µM*	?	4.1µM*	-22	5.8µM*
CCCCn1c2ccc(F)cc2c2nnc(SCCN3CCOCC3)nc21	29µM*	?	?	-22	?
O=C(CCc1nnc2n(Cc3ccccc3)c(=O)c3ccccc3n12)NCCCN1CCCCC1	3%	1%	3%	-14	-15%
CN(C)c1ccc(-c2ccc3ncnc(N(C)Cc4ccco4)c3c2)cc1	2.6µM*	/	/	/	4.1µM*
CN1CCN(NC(=O)c2cc(-c3cccc(Cl)c3)nc3ccccc23)CC1	10µM*	?	16µM*	?	12µM*
Cc1ccc(NCc2nnc3n2CCCCC3)cc1Cl	-10%	/	/	/	4%
O=C(Nc1ccccc1)c1nccn1Cc1ccc(F)cc1	-21%	4%	-3%	-20	-14%
Cc1cc(C)c2cccnc2c1O	1.1µM*	/	/	/	1.3µM*
CC1CCN(C(=O)c2ccc(S(=O)(=O)N3CCCC3)cc2)CC1	17%	1%	-9%	16	-24%
Cc1ccsc1CN1CCc2nnc(CCNC(=O)c3ccc(F)cc3)n2CC1	-10%	/	/	/	5%
Oc1c(Cl)cc(Cl)cc1C1=NNC(c2ccc(Cl)cc2)C1 (centres undefined)	?	-20%	1%	-3	-35%
CCCn1nc(C(=O)NNC(=O)c2cccc(S(=O)(=O)NC(C)C)c2)c2ccccc2c1=O	-9%	?	12%	i	-11%
